Measurements: PubChem BioAssay AID686978 (National Center for Advancing Translational Sciences (NCATS), 2013)
Out of some 420,000 compounds screened, about 64,000 (15%) were called active. Another 27% or so got no clear call; they are omitted. Not all results are given here. Unmarked numbers belong to inactive results. Calls follow the shape of the dose curve; as a rule, active = well fitted inhibition curve with a large enough effect; inconclusive = small, poorly fitted or top-dose-only effect; inactive = flat fitted curve, though single readings scatter.

Experiment: qHTS for Inhibitors of human tyrosyl-DNA phosphodiesterase 1 (TDP1): qHTS in cells in absence of CPT; also: nearly all actives have a fitted effect of over 55% in size
Conditions: DT40 Tdp1-/- hTDP1 cells, no CPT, ATP luminescence, 48 h; activity change, negative = growth inhibition: at 46.2 µM (top of the series)
In short: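 Luminescent ATP content (CellTiter-Glo) served as the growth readout. Knockout chicken DT40 cells expressing human TDP1 were exposed to compounds without camptothecin for a minimum 48 hr at 37 °C.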
% is scaled to controls: 0 for no effect and ±100 for the full control effect; potency is read from the fitted curve at half-maximal effect.

Structure (SMILES)	activity change, negative = growth inhibition	Potency
O=C(NC(=S)N1CCN(Cc2ccccc2)CC1)c1ccccc1	-11.6%	–
Cc1n[nH]c(=O)c2c(NC(=O)CSc3cc(Cl)ccc3Cl)oc(C)c12	7.52%	–
COc1ccc(-c2c3c(=O)n(C)c(=O)n(C)c3c3c(C)nc4ccccc4n23)cc1	–	20.6 µM (active)
Cc1cc(C)cc(NC(=O)CCS(=O)(=O)c2cc3c4c(c2)CCN4C(=O)CC3)c1	-2.61%	–
Cc1noc(C)c1S(=O)(=O)NCCc1ccc(S(N)(=O)=O)cc1	-8.65%	–
O=C(CN(C(=O)c1csnn1)c1cccc(Cl)c1)NC1CCCC1	-0.467%	–
CCc1ccc(C2CC(=O)c3c([nH]c(C(=O)OCc4ccc(C)cc4)c3C)C2)cc1 (stereo unspecified)	–	7.31 µM (active)
COC(=O)[C@@]1(Cc2ccc(OC)cc2)[C@H]2c3cc(C(=O)N4CCCC4)n(Cc4ccc(OC(F)(F)F)cc4)c3C[C@H]2CN1C(=O)c1ccccc1	–	18.4 µM (active)
CCOc1[nH]n(-c2ccc(Cl)cc2)c(=O)c1C=Nc1ccc(O)cc1	–	5.17 µM (active)
Cc1nnc(NC2=NCCCCC2)o1	4.11%	–
O=C(COC(=O)c1cnccn1)Nc1cccc2ccccc12	-7.74%	–
COc1cccc(C(=O)N2CCC(n3nccc3NC(=O)C3CCOC3)CC2)c1 (stereo unspecified)	3.75%	–
COCCCn1cc(CN2CC(N(C)C)CS2(=O)=O)nn1 (stereo unspecified)	-7.87%	–
COc1cccc(OC)c1C(=O)Nc1ccc(N2CCCCC2)cc1	-2.14%	–
CC(NC(=O)c1ccccc1C(=O)O)c1ccc(-n2ccnc2)cc1 (stereo unspecified)	4.82%	–
CC(=O)Nc1ccc(S(=O)(=O)N(C)c2ccc(OCC(=O)OCC(=O)N3CCCCC3)cc2)cc1	2.05%	–
O=C1C(=O)N(CCN2CCOCC2)C(c2ccccn2)/C1=C(/O)c1ccc(Cl)cc1 (stereo unspecified)	-2.58%	–
N#Cc1ccc(OCC(=O)Nc2nc(-c3ccccn3)cs2)cc1	–	1.64 µM (active)
Fc1ccccc1OCCSc1nc2ccccc2o1	-13.3%	–
O=C(Nc1ccc(N2CCOCC2)nc1)c1c(F)cccc1F	-8.61%	–
COc1ccc(/C=N/NC(=O)c2cc(-c3cccc(C)c3)nc3ccccc23)cc1O	–	2.31 µM (active)
Cc1ccc(S(=O)(=O)c2c(N)n(C)c3nc4ccccc4nc23)cc1	–	13 µM (active)
CN(Cc1ccco1)c1ncncc1-c1ccoc1	-6.14%	–
COCCCNS(=O)(=O)c1cccc(S(=O)(=O)c2cccc(S(=O)(=O)NCCCOC)c2)c1	-19.7%	–
O=C(COC(=O)/C=C/c1ccc2c(c1)OCO2)NC1CCS(=O)(=O)C1 (stereo unspecified)	14.5%	–
Cc1ccc(/C=N/NC(=O)Cn2nc(C)c(Br)c2C)o1	0.967%	–

Structure (SMILES)	activity change, negative = growth inhibition	Potency
CCCCC(=O)N/N=C(\C)CC(=O)Nc1cc(Cl)ccc1OC	4.59%	–
CSCCC(NC(=O)c1ccc(=O)n(C)n1)c1nc2ccccc2[nH]1 (stereo unspecified)	-21.1%	–
CC1CCCCC12NC(=O)N(CC(=O)N1CCN(c3ccccc3)CC1)C2=O (stereo unspecified)	-0.12%	–
CC(C)OCCCNc1ncnc2c1[nH]c1ccc(F)cc12	–	2.91 µM (active)
NN=C(NN=Cc1ccccc1)c1ccccc1	–	20.6 µM (active)
N#Cc1c(NC(=O)CCCl)sc2c1CCCCC2	–	18.4 µM (active)
CC(=O)NC1=NN(C(C)=O)C(C)(CCS(=O)(=O)c2ccc(Cl)c(Cl)c2)S1 (stereo unspecified)	-7.08%	–
CC(C)NC(=O)NNc1c(Cl)cncc1Cl	1.9%	–
Cc1ccc2nc3c(cc(C(=O)NC4CCCCC4)c(=N)n3C(C)C)c(=O)n2c1	-10.7%	–
Cc1nonc1C(=O)N/N=C/c1ccc(O)cc1	-7.64%	–
O=C(CC1SC(N2CCCC2)=NC1=O)Nc1ccc(C(=O)NCCc2ccc(F)cc2)cc1 (stereo unspecified)	-12.2%	–
C[C@H]1[C@H]2c3nc4ccccc4n3C[C@H]1ON2C1CCCCC1	-13.5%	–
Cc1ccccc1C1CC(c2cccs2)=NN1S(C)(=O)=O (stereo unspecified)	-7.12%	–
CC(=O)N(Cc1cc(=O)[nH]c2ccccc12)c1ccc(C)cc1C	-4.22%	–
CCN(CCn1cccn1)C(=O)CC1C(=O)NCCN1Cc1cccc(OC)c1OC (stereo unspecified)	-27%	–
O=c1c2ccccc2ncn1/N=C/c1ccccc1	-4.26%	–
CN(Cc1ccc(F)cc1)C(=O)COc1ccc2ccccc2c1	-15.6%	–
CCOc1ccccc1C(=O)NCC(c1ccc(N(C)C)cc1)N1CCCC1 (stereo unspecified)	-76.7%	–
O=C(NC(=S)Nc1ccc(NC(=O)c2cccs2)cc1)c1ccc([N+](=O)[O-])cc1	2.62%	–
CCCC(C(=O)N1CCOCC1)N1C(=O)C2C3C=CC(C3)C2C1=O (stereo unspecified)	-3.04%	–
O=C(Nc1nccs1)c1cc(S(=O)(=O)N2CCOCC2)c(Cl)cc1Cl	-12%	–
Cc1cc(O)c(C2(O)C(=O)Nc3ccccc32)cc1C (stereo unspecified)	-2.69%	–
O=C(CSC1CC(=O)N(CCc2ccccc2)C1=O)Nc1ccc(Cl)cc1 (stereo unspecified)	-19.9%	–
COc1ccc(CN2CCCC(C(=O)N3CCCCC3)C2)cc1 (stereo unspecified)	-15.9%	–
O=C(Cc1c(F)cccc1Cl)Nc1ccc(-n2cnnn2)cc1	-10.1%	–
